How the values were obtained:
Assay in all cases: log2 ratio of Biotin-Ahx-Ub-VS probe labelling (fragment/DMSO); higher = less target engagement (more negative = stronger competition), active = hit call of the paper (q ≤ 0.05, log2 ratio ≤ -1)
Settings in all cases: compound concentration: 200 uM; treatment time: 3 h
[1] = target: T1, USP19 (UniProt O94966)
T1 sequence (whole entry): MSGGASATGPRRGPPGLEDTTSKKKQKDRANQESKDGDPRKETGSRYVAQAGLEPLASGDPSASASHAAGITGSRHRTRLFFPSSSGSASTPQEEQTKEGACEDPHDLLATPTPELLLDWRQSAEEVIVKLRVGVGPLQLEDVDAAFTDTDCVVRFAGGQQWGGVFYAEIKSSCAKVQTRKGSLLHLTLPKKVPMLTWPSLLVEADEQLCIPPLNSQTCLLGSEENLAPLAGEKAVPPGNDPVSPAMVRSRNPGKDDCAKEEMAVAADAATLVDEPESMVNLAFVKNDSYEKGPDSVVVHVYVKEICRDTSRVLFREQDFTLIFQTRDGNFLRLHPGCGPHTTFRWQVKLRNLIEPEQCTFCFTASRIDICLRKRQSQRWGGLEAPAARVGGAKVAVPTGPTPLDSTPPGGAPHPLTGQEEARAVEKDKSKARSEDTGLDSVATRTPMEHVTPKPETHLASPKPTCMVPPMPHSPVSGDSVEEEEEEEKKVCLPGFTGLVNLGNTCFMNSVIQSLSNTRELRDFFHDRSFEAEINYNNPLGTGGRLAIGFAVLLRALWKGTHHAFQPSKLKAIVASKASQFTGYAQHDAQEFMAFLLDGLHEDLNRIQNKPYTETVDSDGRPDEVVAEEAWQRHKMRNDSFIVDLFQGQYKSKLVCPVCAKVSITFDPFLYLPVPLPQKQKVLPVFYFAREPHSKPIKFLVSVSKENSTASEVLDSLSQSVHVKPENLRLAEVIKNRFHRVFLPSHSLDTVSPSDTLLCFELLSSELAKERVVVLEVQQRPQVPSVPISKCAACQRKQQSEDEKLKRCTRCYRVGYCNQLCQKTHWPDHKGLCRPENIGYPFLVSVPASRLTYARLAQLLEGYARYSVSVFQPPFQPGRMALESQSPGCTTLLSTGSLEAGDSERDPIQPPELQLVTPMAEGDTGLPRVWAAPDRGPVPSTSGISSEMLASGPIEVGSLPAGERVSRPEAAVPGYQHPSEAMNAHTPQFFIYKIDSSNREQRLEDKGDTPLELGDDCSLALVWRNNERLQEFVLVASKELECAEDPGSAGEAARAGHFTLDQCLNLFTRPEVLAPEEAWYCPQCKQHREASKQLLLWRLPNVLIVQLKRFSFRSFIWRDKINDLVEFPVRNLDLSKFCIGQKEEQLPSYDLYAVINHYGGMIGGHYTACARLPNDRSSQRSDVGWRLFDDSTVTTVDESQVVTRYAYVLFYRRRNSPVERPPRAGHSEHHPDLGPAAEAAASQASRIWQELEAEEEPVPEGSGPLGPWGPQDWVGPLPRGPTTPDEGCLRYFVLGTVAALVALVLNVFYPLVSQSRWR
How it was run: (§1)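 The table lists average log2 ratios of fragment over vehicle, from an unpaired t-test on global-median-normalised Spectronaut label-free quantities. Proteins with ≥2 unique peptides were used. Samples were HEK293T lysate (495 µg) treated in triplicate with fragment at 200 µM or vehicle for 3 h, then with Biotin-Ahx-Ub-VS (0.5 µM final) for 1 h, with labelled DUBs NeutrAvidin-enriched and run by diaPASEF LC-MS/MS.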

[2] = target: T2, USP22 (UniProt Q9UPT9)
T2 sequence (whole entry): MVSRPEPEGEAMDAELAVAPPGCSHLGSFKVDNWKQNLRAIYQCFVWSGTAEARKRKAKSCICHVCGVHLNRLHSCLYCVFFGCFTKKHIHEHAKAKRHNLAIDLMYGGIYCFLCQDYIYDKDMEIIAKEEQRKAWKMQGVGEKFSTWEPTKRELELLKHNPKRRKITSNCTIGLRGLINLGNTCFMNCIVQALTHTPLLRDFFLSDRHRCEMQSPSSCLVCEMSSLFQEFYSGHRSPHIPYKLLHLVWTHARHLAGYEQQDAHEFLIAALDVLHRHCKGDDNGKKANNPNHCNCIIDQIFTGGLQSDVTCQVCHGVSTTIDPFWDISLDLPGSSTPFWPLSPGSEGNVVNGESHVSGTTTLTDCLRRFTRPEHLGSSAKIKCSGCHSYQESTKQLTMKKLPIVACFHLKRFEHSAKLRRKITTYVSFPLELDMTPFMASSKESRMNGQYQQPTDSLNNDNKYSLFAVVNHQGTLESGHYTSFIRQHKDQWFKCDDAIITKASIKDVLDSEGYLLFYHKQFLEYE
How it was run: as §1

[3] = target: USP24 (UniProt Q9UPU5)
Chain of USP24 (Q9UPU5 whole entry): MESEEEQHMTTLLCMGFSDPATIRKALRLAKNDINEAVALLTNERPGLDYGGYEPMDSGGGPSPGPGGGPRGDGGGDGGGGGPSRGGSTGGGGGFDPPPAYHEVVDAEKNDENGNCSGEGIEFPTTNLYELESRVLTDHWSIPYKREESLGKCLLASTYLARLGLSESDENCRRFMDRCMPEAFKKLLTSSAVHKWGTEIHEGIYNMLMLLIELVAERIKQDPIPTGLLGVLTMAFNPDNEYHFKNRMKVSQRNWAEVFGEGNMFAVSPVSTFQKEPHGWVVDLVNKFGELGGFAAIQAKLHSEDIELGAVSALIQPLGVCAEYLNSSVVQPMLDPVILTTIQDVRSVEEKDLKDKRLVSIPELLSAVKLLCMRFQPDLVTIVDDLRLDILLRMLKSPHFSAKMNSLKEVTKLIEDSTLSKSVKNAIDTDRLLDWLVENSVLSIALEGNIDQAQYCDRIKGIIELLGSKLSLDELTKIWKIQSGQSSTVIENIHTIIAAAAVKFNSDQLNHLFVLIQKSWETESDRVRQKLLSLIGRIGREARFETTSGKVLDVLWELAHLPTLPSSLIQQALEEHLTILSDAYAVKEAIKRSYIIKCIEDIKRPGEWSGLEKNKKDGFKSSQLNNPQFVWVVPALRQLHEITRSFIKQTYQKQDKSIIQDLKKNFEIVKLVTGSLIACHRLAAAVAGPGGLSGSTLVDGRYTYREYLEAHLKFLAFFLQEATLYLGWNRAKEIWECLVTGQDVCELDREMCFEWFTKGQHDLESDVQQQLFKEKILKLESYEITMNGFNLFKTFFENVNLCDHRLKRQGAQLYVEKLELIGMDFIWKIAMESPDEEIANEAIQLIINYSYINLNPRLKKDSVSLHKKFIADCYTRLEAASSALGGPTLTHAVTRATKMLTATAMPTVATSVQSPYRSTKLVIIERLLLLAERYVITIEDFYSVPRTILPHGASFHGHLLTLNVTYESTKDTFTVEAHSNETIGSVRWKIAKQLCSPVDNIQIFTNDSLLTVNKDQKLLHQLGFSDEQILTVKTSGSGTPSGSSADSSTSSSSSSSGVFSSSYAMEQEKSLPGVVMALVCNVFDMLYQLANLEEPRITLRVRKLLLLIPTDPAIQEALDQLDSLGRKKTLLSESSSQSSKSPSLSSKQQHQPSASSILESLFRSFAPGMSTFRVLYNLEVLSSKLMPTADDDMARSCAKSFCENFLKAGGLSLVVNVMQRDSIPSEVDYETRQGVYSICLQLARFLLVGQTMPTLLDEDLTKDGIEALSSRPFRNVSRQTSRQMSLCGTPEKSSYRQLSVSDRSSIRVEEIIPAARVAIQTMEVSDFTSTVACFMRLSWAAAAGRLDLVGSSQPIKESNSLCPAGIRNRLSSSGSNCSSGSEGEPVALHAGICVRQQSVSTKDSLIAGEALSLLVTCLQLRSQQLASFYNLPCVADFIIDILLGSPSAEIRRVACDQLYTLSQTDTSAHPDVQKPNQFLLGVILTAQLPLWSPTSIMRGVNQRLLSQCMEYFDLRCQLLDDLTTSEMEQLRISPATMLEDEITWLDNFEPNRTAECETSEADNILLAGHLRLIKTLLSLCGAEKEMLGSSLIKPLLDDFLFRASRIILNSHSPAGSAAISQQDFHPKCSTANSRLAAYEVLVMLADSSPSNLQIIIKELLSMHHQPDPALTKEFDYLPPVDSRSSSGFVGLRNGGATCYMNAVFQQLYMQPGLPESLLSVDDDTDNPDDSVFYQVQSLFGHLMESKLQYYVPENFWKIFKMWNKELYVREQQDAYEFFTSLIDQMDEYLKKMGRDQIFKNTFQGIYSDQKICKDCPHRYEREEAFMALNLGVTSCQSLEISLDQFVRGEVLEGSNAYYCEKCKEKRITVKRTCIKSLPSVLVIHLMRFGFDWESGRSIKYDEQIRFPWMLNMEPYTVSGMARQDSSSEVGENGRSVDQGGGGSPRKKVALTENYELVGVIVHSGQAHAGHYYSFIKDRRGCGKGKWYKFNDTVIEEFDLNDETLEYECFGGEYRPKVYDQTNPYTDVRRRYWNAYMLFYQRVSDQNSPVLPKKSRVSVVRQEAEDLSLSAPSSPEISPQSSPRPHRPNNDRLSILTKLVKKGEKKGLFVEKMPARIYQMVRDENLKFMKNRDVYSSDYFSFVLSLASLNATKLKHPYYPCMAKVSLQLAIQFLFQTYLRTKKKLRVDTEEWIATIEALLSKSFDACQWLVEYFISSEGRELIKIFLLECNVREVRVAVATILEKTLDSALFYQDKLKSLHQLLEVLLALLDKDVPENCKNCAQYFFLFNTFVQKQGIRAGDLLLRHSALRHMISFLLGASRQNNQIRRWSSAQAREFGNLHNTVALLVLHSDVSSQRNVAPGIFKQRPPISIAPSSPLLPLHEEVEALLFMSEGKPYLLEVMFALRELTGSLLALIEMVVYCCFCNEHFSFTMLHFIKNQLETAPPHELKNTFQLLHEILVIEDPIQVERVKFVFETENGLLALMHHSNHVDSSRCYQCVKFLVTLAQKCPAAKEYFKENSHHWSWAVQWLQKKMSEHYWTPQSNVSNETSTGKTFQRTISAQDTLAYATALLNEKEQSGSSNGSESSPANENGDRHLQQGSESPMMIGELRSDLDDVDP
How it was run: as §1

[4] = target: T3, USP25 (UniProt Q9UHP3)
T3 sequence (whole entry): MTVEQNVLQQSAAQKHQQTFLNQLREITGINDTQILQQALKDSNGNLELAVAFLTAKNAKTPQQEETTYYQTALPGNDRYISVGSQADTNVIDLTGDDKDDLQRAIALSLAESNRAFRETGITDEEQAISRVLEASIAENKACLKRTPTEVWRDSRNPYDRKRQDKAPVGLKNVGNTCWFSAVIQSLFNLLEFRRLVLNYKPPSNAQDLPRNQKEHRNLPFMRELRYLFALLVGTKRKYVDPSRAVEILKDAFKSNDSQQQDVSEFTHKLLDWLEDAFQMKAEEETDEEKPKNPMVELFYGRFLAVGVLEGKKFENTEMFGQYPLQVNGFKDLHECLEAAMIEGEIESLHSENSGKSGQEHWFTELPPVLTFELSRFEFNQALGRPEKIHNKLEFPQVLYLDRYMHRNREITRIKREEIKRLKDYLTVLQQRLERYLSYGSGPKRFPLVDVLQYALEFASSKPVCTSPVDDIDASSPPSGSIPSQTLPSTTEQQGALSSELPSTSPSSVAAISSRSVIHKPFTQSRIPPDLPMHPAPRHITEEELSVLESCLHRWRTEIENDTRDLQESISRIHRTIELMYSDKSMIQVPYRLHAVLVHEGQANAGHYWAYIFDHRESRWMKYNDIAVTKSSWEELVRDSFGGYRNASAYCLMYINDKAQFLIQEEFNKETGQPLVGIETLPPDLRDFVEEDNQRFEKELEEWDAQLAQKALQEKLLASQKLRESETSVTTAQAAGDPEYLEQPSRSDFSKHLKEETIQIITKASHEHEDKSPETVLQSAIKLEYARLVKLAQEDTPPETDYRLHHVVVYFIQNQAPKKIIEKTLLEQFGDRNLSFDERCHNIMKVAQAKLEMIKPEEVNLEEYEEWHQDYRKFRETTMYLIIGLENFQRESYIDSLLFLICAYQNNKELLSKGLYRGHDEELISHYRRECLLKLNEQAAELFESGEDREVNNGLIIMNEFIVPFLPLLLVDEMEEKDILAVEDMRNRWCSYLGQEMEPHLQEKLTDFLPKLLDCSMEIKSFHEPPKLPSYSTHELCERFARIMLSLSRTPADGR
How it was run: as §1

[5] = target: T4, USP28 (UniProt Q96RU2)
T4 sequence (whole entry): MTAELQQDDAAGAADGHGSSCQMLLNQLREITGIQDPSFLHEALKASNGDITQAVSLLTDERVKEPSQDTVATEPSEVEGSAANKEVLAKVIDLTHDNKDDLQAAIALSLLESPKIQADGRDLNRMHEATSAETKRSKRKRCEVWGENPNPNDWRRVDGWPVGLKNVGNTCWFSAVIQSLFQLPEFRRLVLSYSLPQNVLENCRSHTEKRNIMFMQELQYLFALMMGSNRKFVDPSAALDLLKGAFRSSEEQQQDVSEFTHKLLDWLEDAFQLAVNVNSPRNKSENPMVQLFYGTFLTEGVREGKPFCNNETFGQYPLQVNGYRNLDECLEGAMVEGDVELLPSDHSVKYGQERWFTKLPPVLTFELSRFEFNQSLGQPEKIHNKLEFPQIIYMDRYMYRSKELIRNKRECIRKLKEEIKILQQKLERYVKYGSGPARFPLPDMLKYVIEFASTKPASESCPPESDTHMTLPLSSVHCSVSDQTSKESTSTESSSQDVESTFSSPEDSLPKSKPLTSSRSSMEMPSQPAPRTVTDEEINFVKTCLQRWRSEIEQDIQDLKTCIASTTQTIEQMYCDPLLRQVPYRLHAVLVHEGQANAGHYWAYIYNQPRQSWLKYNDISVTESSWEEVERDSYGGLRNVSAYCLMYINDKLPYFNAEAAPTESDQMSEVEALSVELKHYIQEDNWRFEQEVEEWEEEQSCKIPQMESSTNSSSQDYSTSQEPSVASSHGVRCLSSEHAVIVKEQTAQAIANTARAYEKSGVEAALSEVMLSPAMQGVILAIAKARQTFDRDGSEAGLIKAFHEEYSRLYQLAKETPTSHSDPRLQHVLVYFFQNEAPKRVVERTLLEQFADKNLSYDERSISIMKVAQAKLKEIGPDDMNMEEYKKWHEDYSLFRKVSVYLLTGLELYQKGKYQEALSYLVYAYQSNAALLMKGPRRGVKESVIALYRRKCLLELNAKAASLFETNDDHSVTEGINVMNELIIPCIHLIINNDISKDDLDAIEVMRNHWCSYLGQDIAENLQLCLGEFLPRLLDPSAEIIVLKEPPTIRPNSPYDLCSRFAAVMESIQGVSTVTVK
How it was run: as §1

Measured: log2 ratio of Biotin-Ahx-Ub-VS probe labelling

Cc1c(NC(=O)CCl)c(=O)n(-c2ccccc2)n1C
inactive: [1] -0.181 | [2] -0.000691 | [3] -0.125 | [4] -0.16 | [5] -0.182

Source: the supplement of paper PMC11732987, “Enantioselective OTUD7B fragment discovery through chemoproteomics screening and high-throughput optimisation” (Communications Chemistry, 2025)
